# Rows were chosen to be rich in hits. Some 3.1% of all compounds tested hit in one or more screens of this group.
# BoNT A protease: BoNT/A light chain protease inhibitors, primary screen, biochemical, flow cytometry, MLPCN library; inhibition, % at 10 µM; actives 0.17% (n = 360,000); Botulinum neurotoxin type A light chain protease (Clostridium botulinum A str. ATCC 3502); multiplex microsphere protease substrate cleavage
# BoNT F protease: BoNT/F light chain protease inhibitors, primary screen, biochemical, flow cytometry, MLPCN library; Botulinum neurotoxin type F light chain protease (Clostridium botulinum); Multiplex microsphere protease cleavage assay; inhibition, % at 10 µM; actives 0.22% (n = 360,000); AID 588497, 2011; in the data active = inhibition above about 35%, passing the limit was not always enough; inconclusive = no clear call, values can overlap the other calls
# SSB-PriA inh: inhibitors of Klebsiella pneumoniae PriA binding to SSB C-terminal tail, primary screen, biochemical, AlphaScreen; actives 0.6% (n = 430,000); inhibition, % at 33 µM; AID 1272365, 2023; PriA–SSB C-terminal tail interaction (Klebsiella pneumoniae); AlphaScreen SSBct-PriA binding, biotinylated peptide; in the data active = inhibition mostly above about 37%, no sharp cut-off; inactive = mostly below about 20%
# Autofluor counter: compound fluorescence in toxin protease inhibitor counterscreen | compound autofluorescence counterscreen, microsphere flow cytometry; hits give high values | fluorescence intensity (no concentration beside the values) | actives 3.1% (n = 360,000) | AID 624483; in the data active = fluorescence intensity above about 16000; inconclusive = no clear call, values can overlap the other calls
# Anthrax LF prot: Bacillus anthracis LF protease inhibitors, primary screen, biochemical, multiplex microsphere, MLPCN library; Lethal factor (Bacillus anthracis), P15917; multiplex microsphere protease cleavage assay; inhibition, % at 10 µM; actives 0.12% (n = 360,000); AID 588501, 2011
# Target sequence (P15917 whole entry, looked up): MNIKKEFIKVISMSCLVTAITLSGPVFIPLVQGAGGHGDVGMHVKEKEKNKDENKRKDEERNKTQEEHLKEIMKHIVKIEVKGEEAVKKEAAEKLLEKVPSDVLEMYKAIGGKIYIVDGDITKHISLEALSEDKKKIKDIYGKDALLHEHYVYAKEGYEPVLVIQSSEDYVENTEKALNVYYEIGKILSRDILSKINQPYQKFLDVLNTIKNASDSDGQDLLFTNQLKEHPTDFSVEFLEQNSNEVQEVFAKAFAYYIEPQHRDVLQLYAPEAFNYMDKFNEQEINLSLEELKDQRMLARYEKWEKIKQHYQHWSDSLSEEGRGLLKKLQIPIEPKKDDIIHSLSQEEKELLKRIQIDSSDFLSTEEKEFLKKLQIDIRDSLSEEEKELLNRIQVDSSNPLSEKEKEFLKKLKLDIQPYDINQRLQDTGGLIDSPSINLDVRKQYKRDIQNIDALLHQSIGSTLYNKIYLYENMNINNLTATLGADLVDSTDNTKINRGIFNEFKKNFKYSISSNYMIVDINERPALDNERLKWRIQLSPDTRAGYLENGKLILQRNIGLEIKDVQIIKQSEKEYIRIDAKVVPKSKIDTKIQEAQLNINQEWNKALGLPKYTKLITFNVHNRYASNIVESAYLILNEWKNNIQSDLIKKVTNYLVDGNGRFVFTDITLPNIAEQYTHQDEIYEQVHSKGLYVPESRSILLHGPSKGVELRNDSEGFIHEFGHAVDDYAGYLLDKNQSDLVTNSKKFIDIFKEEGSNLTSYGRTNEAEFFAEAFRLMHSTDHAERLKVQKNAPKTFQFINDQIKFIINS
# Numbers stand for hits; 0 = inactive; ? = inconclusive; - = no result given. Cut-off read from the data, not from the text of the source, unless noted: active = inhibition above about 30%; inconclusive = no clear call, values can overlap the other calls; inactive = below that.
SMILES,BoNT A protease,BoNT F protease,SSB-PriA inh,Autofluor counter,Anthrax LF prot
CC(C(=O)NCC1CCCO1)n1nnc2ccccc2c1=O (stereo unspecified),-,-,0,-,-
COc1ccccc1NS(=O)(=O)c1ccc2c(c1)OCCO2,0,0,0,0,0
COc1ccc(C2CC(C(F)(F)F)n3nc(C(N)=O)c(Cl)c3N2)cc1OC (stereo unspecified),0,0,0,20210,0
c1ccc(Nc2ccc(N3CCNCC3)nn2)nc1,-,-,56.0,-,-
CCC(C)c1c(O)nc(SCC(=O)N2CCOCC2)[nH]c1=O (stereo unspecified),0,0,0,17264,0
Cc1ccc(OCC(=O)NN=C2CCOc3c(C)cccc32)cc1,-,-,0,-,-
O=S(=O)(c1cccc(-c2nc3ccccc3s2)c1)N1CCCC1,0,0,0,23878,0
CCn1ccc(C(=O)Nc2cc(C)nn2-c2nc3ccc(OC)cc3s2)n1,-,-,0,-,-
O=C(CSc1nnc(SCc2cccc3ccccc23)s1)c1ccc2c(c1)OCO2,0,0,0,19293,0
COc1ccc(C=NNc2cc(C)nc3ccc(OC)cc23)c(OC)c1,-,-,41,-,-
CC(C)(C)NC(=O)CN(C(=O)CS(=O)CC(=O)Nc1ccc(F)cc1)c1ccc(F)c(Cl)c1 (stereo unspecified),0,0,0,20160,0
Nc1nnc(SCc2ccccc2)n1-c1ccccc1,?,0,0,17516,0
C=CCSc1ncccc1C(=O)NCCc1ccc(Cl)cc1,0,0,0,0,0
NS(=O)(=O)c1ccc(CCNC(=O)Nc2ccc(Cl)c(Cl)c2)cc1,0,0,0,16607,0
CCN(CC)S(=O)(=O)N1CCC(C(=O)NC2CCCc3ccccc32)CC1 (stereo unspecified),0,0,0,20617,0
O=C(Nc1ccc2scnc2c1)c1ccc(F)cc1,-,-,0,-,-
O=S(=O)(c1cccs1)n1cccn1,0,0,0,0,0
O=C1CC(=O)C(n2cncn2)C(c2cccc(Cl)c2)C1 (stereo unspecified),0,0,0,21751,0
O=C(CN(Cc1cccs1)C(=O)CNS(=O)(=O)c1ccc(Cl)cc1)NCc1ccco1,?,0,0,21887,0
O=C(COc1ccccc1Cl)Nc1nnc(S(=O)(=O)N2CCCCCC2)s1,0,0,100,0,0
Cc1cccc(C)c1-n1c(C)cc(/C=N/NC(=O)c2ccncc2)c1C,0,0,-,22105,0
COc1ccc(-c2ccc(N3CCN(C(=O)Nc4cc(OC)cc(OC)c4)CC3)nn2)cc1,-,-,0,-,-
CCc1cc(-c2n[nH]c(=S)n2-c2cccc(C)c2)cs1,0,0,0,18843,0
ON=Cc1ccc2ccccc2c1,-,-,0,-,-
COc1cccc(-n2c(SC)nnc2-c2cnccn2)c1,0,0,0,20539,0
SMILES,BoNT A protease,BoNT F protease,SSB-PriA inh,Autofluor counter,Anthrax LF prot
O=c1c2ccccc2c2ccccc2c(=O)n1-c1cccc(C(F)(F)F)c1,-,-,0,-,-
Cc1ccc(S(=O)(=O)N2CCOC23CCN(C(=O)C(=O)Nc2ccc(C)cc2C)CC3)cc1,-,-,0,-,-
CC(=Nc1cc([N+](=O)[O-])ccc1C)C1=C(O)c2ccccc2C1=O,-,-,0,-,-
CC1([N+](=O)[O-])COP(=O)(Nc2cccc(Br)c2)OC1 (stereo unspecified),0,0,0,16672,0
CCc1nnc(NS(=O)(=O)c2ccc(NC(=O)COc3ccc(Cl)cc3)cc2)s1,-,-,0,-,-
O=C1CC(N2CCN(C/C=C/c3ccccc3)CC2)C(=O)N1Cc1ccc(N2CCCC2=O)cc1 (stereo unspecified),0,0,0,19939,0
COc1ccc2c(c1)=CC(=Cc1[nH]c(=S)[nH]c1O)C(=O)N=2,-,-,0,-,-
CCOC(=O)c1ccc(N2C(=O)CC(N3CCCC(C)C3)C2=O)cc1 (stereo unspecified),0,0,0,25079,0
O=C(NCCN1CCC(c2cccs2)CC1)C(=O)NCc1ccc(F)cc1,-,-,0,-,-
COc1cc(OC)c(-c2c3cc(O)c(=O)cc-3oc3cc(O)c(O)cc23)cc1OC,0,0,0,0,0
CCc1nnc(-c2ccc(NC(=O)COc3ccc(Cl)cc3)cc2)o1,-,-,0,-,-
CCC(=O)Nc1nc2cc(OC)ccc2s1,0,0,0,0,0
CC(Oc1ccc(Cl)cc1Cl)C(=O)NC1CCSC1=O (stereo unspecified),0,0,0,22259,0
C=C(C)CSC1=C(C#N)C(c2ccccc2Cl)CC(=O)N1 (stereo unspecified),0,0,0,23035,0
c1ccc(-n2ncc3c(NCCN4CCCCC4)ncnc32)cc1,0,0,0,0,0
Cc1ccnc(NS(=O)(=O)c2ccc(N=CC3=C(O)CC(C)(C)CC3=O)cc2)n1,?,0,0,22067,0
COc1cccc(/C=N/n2c(N)c(S(=O)(=O)c3cccs3)c3nc4ccccc4nc32)c1OC,0,0,0,16852,0
CCCCSc1nnc2c(n1)[nH]c1ccccc12,0,0,0,21409,0
CCOc1ccc2[nH]c3c(N4CCN(c5ccccn5)CC4)ncnc3c2c1,0,0,39.4,18129,0
Cc1nnc2sc(SCC(=O)Nc3cc(=O)n(C)c(=O)n3C)nn2c1=O,-,-,0,-,-
Clc1ccc(-c2nnc3sc(-c4ccccn4)nn23)cc1,-,-,0,-,-
CC(C)(C)C(=O)NCC1CCN(C2CCCC2)CC1,-,-,0,-,-
Cc1ccc(S(=O)(=O)CCC(=O)OCC(=O)NCc2ccccc2)cc1,-,-,0,-,-
Cc1ccc(-c2ccc(=O)n(CC(=O)N3CCCC3)n2)cc1C,-,-,0,-,-
Cc1cc(NC(=O)C(C)Oc2ccccc2)n(-c2nc3c(cnn3-c3ccc(F)cc3)c(=O)[nH]2)n1 (stereo unspecified),-,-,0,-,-
SMILES,BoNT A protease,BoNT F protease,SSB-PriA inh,Autofluor counter,Anthrax LF prot
Cc1cccn2c(=O)c(C=NO)c(N3CCCC3)nc12,-,-,0,-,-
c1ccc(Cn2c(-c3cncs3)nc3ccccc32)cc1,0,0,0,20700,0
Cc1ccsc1C(O)CNC(=O)Nc1cccs1 (stereo unspecified),-,-,0,-,-
CCN(CC)C(=O)CSc1nc(-c2cccs2)cc(-c2cccs2)c1C#N,0,0,0,0,0
CCOC(=O)c1c(C)[nH]c(C(=O)NCc2ccccn2)c1C,0,0,0,?,0
CCn1c(NC(=O)c2ccc(F)cc2)c2ccccc2nc1=O,0,0,0,19832,0
CCCC(C)C(=O)NC1CCSC1=O (stereo unspecified),0,0,0,16556,0
Cc1cc(C)n(-c2nc3ccccc3c3nc(C)nn23)n1,0,0,104,0,0
CCN(CC)S(=O)(=O)c1ccc2nc(SC)sc2c1,0,0,0,18930,0
CCCN1Cc2cccc(C(=O)Nc3cc(OC)cc(OC)c3)c2C1=O,0,0,0,22619,0
COc1cc(NC(=O)CSc2nnc3n2C(C)(C)Cc2ccccc2-3)cc(OC)c1,0,0,0,16774,0
Cc1cccc(OCc2nnc(NC(=O)Cc3cccs3)s2)c1,0,0,0,16333,0
O=C(c1ccccn1)N1CCN(c2cccc(C(F)(F)F)c2)CC1,0,0,0,0,0
COc1ccc(N2CCN(Cc3nc(N)nc(Nc4ccc(C)c(Cl)c4)n3)CC2)cc1,0,0,0,21102,0
CS(=O)(=O)N1CCC(C(=O)Nc2ccc(-c3nc4ccccc4[nH]3)cc2)CC1,-,-,0,-,-
Cc1ccc(C(=O)NCc2nnc(SCC(=O)Nc3ccccc3)n2C)cc1,0,0,0,0,0
